# This is one part of a sample in which the strongest signals are shown more often than they occur.
# Key:
# Assay in all cases: glycan array binding signal (z-score within array); higher = stronger binding
# Conditions in all cases: glycan notation: IUPAC condensed, linker removed
# [1] = molecular target: Gal3S(b1-4)GlcNAc
# Procedure, shortened: (§1)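 The Consortium for Functional Glycomics database supplied 3228 glycan arrays, of which those lacking an available protein sequence were dropped. The binding signal, a within-array Z-score, was averaged across arrays of the same protein sequence and across linkers. Negative scores can be read as non-binding.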
# [2] = molecular target: Gal6S(b1-3)GlcNAc6S
# Procedure, shortened: as §1
# [3] = molecular target: GalNAc(a1-3)GalNAc
# Procedure, shortened: as §1
# [4] = molecular target: GalNAc(a1-3)GalNAc(b1-3)Gal(a1-4)Gal(b1-4)GlcNAc
# Procedure, shortened: as §1
# [5] = molecular target: GalNAc(b1-4)GlcNAc(b1-3)GalNAc(b1-4)GlcNAc
# Procedure, shortened: as §1
# [6] = molecular target: GalNAc3S(b1-4)[Fuc(a1-3)]GlcNAc
# Procedure, shortened: as §1
# [7] = molecular target: Glc(a1-4)Glc
# Procedure, shortened: as §1
# [8] = molecular target: GlcNAc(b1-2)[GlcNAc(b1-6)]Man(a1-6)[GlcNAc(b1-4)][GlcNAc(b1-2)Man(a1-3)]Man(b1-4)GlcNAc(b1-4)GlcNAc
# Procedure, shortened: as §1
# [9] = molecular target: GlcNAc(b1-3)Gal(b1-4)GlcNAc(b1-3)Gal(b1-4)GlcNAc(b1-3)Gal(b1-4)GlcNAc(b1-2)[GlcNAc(b1-3)Gal(b1-4)GlcNAc(b1-3)Gal(b1-4)GlcNAc(b1-3)Gal(b1-4)GlcNAc(b1-6)]Man(a1-6)[GlcNAc(b1-3)Gal(b1-4)GlcNAc(b1-3)Gal(b1-4)GlcNAc(b1-3)Gal(b1-4)GlcNAc(b1-2)Man(a1-3)]Man(b1-4)GlcNAc(b1-4)[Fuc(a1-6)]GlcNAc
# Procedure, shortened: as §1
# [10] = molecular target: GlcNAc(b1-3)Gal(b1-4)GlcNAc(b1-6)[GlcNAc(b1-3)Gal(b1-3)]GalNAc
# Procedure, shortened: as §1
# [11] = molecular target: GlcNAc(b1-3)GalNAc
# Procedure, shortened: as §1
# [12] = molecular target: GlcNAc(b1-3)Man
# Procedure, shortened: as §1
# [13] = molecular target: GlcNAc(b1-3)[GlcNAc(b1-4)][GlcNAc(b1-6)]GlcNAc
# Procedure, shortened: as §1
# [14] = molecular target: GlcNAc(b1-4)GlcNAc(b1-4)GlcNAc
# Procedure, shortened: as §1
# [15] = molecular target: Kdn(a2-3)Gal(b1-3)GlcNAc
# Procedure, shortened: as §1
# [16] = molecular target: Man(a1-2)Man(a1-2)Man(a1-3)Man
# Procedure, shortened: as §1
# [17] = molecular target: Neu5Ac(a2-3)Gal(b1-3)GalNAc
# Procedure, shortened: as §1
# [18] = molecular target: Neu5Ac(a2-3)Gal(b1-3)GlcNAc(b1-6)GalNAc
# Procedure, shortened: as §1
# [19] = molecular target: Neu5Ac(a2-3)Gal(b1-3)[Neu5Ac(a2-6)]GlcNAc(b1-3)[Fuc(a1-3)[Gal(b1-4)]GlcNAc(b1-6)]Gal(b1-4)Glc
# Procedure, shortened: as §1
# [20] = molecular target: Neu5Ac(a2-3)Gal(b1-4)Glc
# Procedure, shortened: as §1
# [21] = molecular target: Neu5Ac(a2-3)Gal(b1-4)[Fuc(a1-3)]GlcNAc(b1-3)Gal(b1-4)GlcNAc
# Procedure, shortened: as §1
# [22] = molecular target: Neu5Ac(a2-6)Gal(b1-4)GlcNAc(b1-2)Man(a1-6)[Gal(b1-4)GlcNAc(b1-2)Man(a1-3)]Man(b1-4)GlcNAc(b1-4)GlcNAc
# Procedure, shortened: as §1
# [23] = molecular target: Neu5Ac(a2-6)Gal(b1-4)GlcNAc(b1-2)[Neu5Ac(a2-6)Gal(b1-4)GlcNAc(b1-6)]Man(a1-6)[Neu5Ac(a2-6)Gal(b1-4)GlcNAc(b1-2)Man(a1-3)][GlcNAc(b1-4)]Man(b1-4)GlcNAc(b1-4)GlcNAc
# Procedure, shortened: as §1
# [24] = molecular target: Neu5Ac(a2-6)Gal(b1-4)GlcNAc(b1-3)Gal(b1-4)GlcNAc(b1-3)Gal(b1-4)GlcNAc
# Procedure, shortened: as §1
# [25] = molecular target: Neu5Ac(a2-6)GalNAc(b1-4)GlcNAc
# Procedure, shortened: as §1
# [26] = molecular target: Neu5Ac(a2-8)Neu5Ac
# Procedure, shortened: as §1
# [27] = molecular target: Neu5Gc(a2-3)Gal(b1-3)GlcNAc
# Procedure, shortened: as §1
binder,measurement,setting,value
B160 (Bifidobacterium sp) (protein) MVSHNKRIVAALAAVAAMGIGLAGCGGSDTAGDTKSGSDGGVVNITYMHRLPDSEGMTLVNDIVAKWNKEHPNIQVKATKFDGNAADMIKKLETDVKAGNAPDLAQVGYAEVPEVFTKGLLQDVTDEAAKYKDDFASGPFALMQVDGKTYGLPQDTGPLTYFYNAAEFEKLGITVPKTADELIETAKKTAAQGKYIMTFTPDEAMMMMSGQAGASGPWYKVDGNSWVVNTQTKGSKAVADVYQQLIDNKAALTNPRWDASFDNSIQSGQLIGTVAAAWEAPLFIDSAGGTGAGEWKVTQLGDWFGNGTKTGANGGSGVAVLKGSKHPAEAMEFLDWFNTQVDDLVSQGLVVAATTADAKTPQKWSDYFSGQDVMAEFKTANDNMGDFTYMPGFSAVGAAMKQTAAKAADGSAKVSDVFDTAQKTSVDTLKNLGLSVKE,glycan array binding signal (z-score),[1],-0.172
same,glycan array binding signal (z-score),[2],-0.179
same,glycan array binding signal (z-score),[3],-0.173
same,glycan array binding signal (z-score),[4],-0.166
same,glycan array binding signal (z-score),[5],-0.191
same,glycan array binding signal (z-score),[6],-0.117
same,glycan array binding signal (z-score),[7],-0.177
same,glycan array binding signal (z-score),[8],-0.149
same,glycan array binding signal (z-score),[9],-0.094
same,glycan array binding signal (z-score),[10],-0.164
same,glycan array binding signal (z-score),[11],-0.154
same,glycan array binding signal (z-score),[12],-0.156
same,glycan array binding signal (z-score),[13],-0.174
same,glycan array binding signal (z-score),[14],-0.167
same,glycan array binding signal (z-score),[15],-0.172
same,glycan array binding signal (z-score),[16],-0.159
same,glycan array binding signal (z-score),[17],-0.204
same,glycan array binding signal (z-score),[18],-0.161
same,glycan array binding signal (z-score),[19],-0.173
same,glycan array binding signal (z-score),[20],-0.173
same,glycan array binding signal (z-score),[21],-0.165
same,glycan array binding signal (z-score),[22],-0.136
same,glycan array binding signal (z-score),[23],-0.14
same,glycan array binding signal (z-score),[24],-0.145
same,glycan array binding signal (z-score),[25],-0.167
same,glycan array binding signal (z-score),[26],-0.174
same,glycan array binding signal (z-score),[27],-0.189

# — the supplement of paper PMC8728848
